The full data set covers some 7,900 targets. This sample favours those with a hit. About 0.6% of all pairs of compound and target were hits.
Tests used:
Experiment in all cases: log2 fold change, soluble protein after heating vs DMSO (PISA); higher = thermal stabilisation; K562 cells, 10 uM, 30 min; active = over 0.2 and 3.5 SD of the protein, either way, in both replicates (recomputed)
[1] = compound: COC1=CC=C(C=C1)CN2C=CC3=C2C=C(C=C3)C(=O)NO
Summary of the method: (§1)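 K562 cells at 2×10^6 cells/mL were exposed to 10 μM compound for 30 min, then aliquots were heated for 3 min across 48°C-58°C, pooled, and extracted in PBS containing 0.5% NP-40 at 4°C. The supernatant after 21,000xg for 90 min was taken as soluble protein and measured by TMTpro 16plex LC-MS/MS with channel sums equalised. Thermal stability is reported relative to control samples, with values from duplicates. Fold changes are given on a log2 scale.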

[2] = compound: CON(C)C(=O)N1N=C(c2cc(F)ccc2F)S[C@@]1(CCCN)c1ccccc1 [filanesib]
Summary of the method: as §1

[3] = compound: CO[C@H]1C[C@@H]2CC[C@@H](C)[C@@](O)(O2)C(=O)C(=O)N2CCCC[C@H]2C(=O)O[C@H]([C@H](C)C[C@@H]2CC[C@H](n3cnnn3)[C@H](OC)C2)CC(=O)[C@H](C)/C=C(\C)[C@@H](O)[C@@H](OC)C(=O)[C@H](C)C[C@H](C)/C=C/C=C/C=C/1C [zotarolimus]
Summary of the method: as §1

[4] = compound: COc1cc(C(=O)O)ccc1NC(=O)[C@@H]1N[C@@H](CC(C)(C)C)[C@](C#N)(c2ccc(Cl)cc2F)[C@H]1c1cccc(Cl)c1F [idasanutlin]
Summary of the method: as §1

[5] = compound: COc1cc(Nc2ncc3c(n2)-c2ccc(Cl)cc2C(c2c(F)cccc2OC)=NC3)ccc1C(=O)O [alisertib]
Summary of the method: as §1

[6] = compound: COc1cc2nc(-c3cc(F)ccc3O)nc(N[C@@H]3CNC[C@H]3C(C)(C)O)c2cc1OC
Summary of the method: as §1

[7] = compound: COc1cc2ncnc(Nc3ccc(F)c(Cl)c3)c2cc1OCCCN1CCOCC1 [gefitinib]
Summary of the method: as §1

[8] = compound: COc1cccc2cc(-c3nc([C@H]4CC[C@H](C(=O)O)CC4)n4ncnc(N)c34)[nH]c12
Summary of the method: as §1

[9] = compound: CS(=O)(=O)CCNCc1ccc(-c2ccc3ncnc(Nc4ccc(OCc5cccc(F)c5)c(Cl)c4)c3c2)o1 [lapatinib]
Summary of the method: as §1

[10] = compound: CS(=O)(=O)N1CCN(Cc2cc3nc(-c4cccc5[nH]ncc45)nc(N4CCOCC4)c3s2)CC1 [pictilisib]
Summary of the method: as §1

Measured: log2 fold change

HAX1 (UniProt O00165)
inactive: [1] -0.056 | [2] 0.017 | [3] 0.004 | [4] 0.04 | [5] -0.007 | [6] -0.311 | [7] -0.041 | [8] -0.014 | [9] -0.015 | [10] -0.145

FDFT1 (UniProt P37268)
UniProt P37268, sequence (P37268 whole entry, looked up): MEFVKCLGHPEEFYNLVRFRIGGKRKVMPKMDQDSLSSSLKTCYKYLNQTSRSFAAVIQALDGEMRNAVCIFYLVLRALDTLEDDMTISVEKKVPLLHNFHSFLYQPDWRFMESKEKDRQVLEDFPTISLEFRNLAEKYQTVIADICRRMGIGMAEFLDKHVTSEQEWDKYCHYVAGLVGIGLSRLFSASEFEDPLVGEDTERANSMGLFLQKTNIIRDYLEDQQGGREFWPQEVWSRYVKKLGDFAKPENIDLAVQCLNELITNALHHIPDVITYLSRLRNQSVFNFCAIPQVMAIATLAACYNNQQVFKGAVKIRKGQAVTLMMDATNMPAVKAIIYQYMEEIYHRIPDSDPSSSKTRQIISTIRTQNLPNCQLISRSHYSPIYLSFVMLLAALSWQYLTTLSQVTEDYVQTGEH
active: [2] 0.401
inactive: [1] 0.123 | [3] 0.014 | [4] 0.013 | [5] 0.008 | [6] -0.052 | [7] -0.01 | [8] 0.042 | [9] -0.023 | [10] 0

FBXO6 (UniProt Q9NRD1)
inactive: [1] -0.016 | [2] 0.008 | [3] 0.044 | [4] -0.17 | [5] -0.043 | [6] 0.022 | [7] 0.059 | [8] 0.038 | [9] 0.026 | [10] -0.091

HIKESHI (UniProt Q53FT3)
UniProt Q53FT3, sequence (Q53FT3 whole entry, looked up): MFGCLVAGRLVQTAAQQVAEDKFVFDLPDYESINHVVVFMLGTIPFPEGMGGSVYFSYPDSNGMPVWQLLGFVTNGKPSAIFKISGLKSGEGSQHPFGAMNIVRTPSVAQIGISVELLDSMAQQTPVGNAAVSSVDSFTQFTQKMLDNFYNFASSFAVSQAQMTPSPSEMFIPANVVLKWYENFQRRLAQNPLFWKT
inactive: [1] -0.051 | [2] -0.063 | [3] 0.026 | [4] -0.05 | [5] -0.076 | [6] 0.067 | [7] 0.011 | [8] 0.009 | [9] -0.021 | [10] -0.004

GPX4 (UniProt P36969)
active: [3] -0.248
inactive: [1] -0.035 | [2] -0.011 | [4] 0.032 | [5] -0.02 | [6] 0.003 | [7] -0.004 | [8] 0.076 | [9] -0.036 | [10] -0.034

GSTP1 (UniProt P09211)
UniProt P09211, sequence (P09211 whole entry, looked up): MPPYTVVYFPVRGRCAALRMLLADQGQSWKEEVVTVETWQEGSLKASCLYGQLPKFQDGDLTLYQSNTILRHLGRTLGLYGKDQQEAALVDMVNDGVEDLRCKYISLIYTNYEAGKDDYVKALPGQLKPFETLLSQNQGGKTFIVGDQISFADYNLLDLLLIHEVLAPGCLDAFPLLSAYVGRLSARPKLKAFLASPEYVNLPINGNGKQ
inactive: [1] -0.033 | [2] -0.038 | [3] 0.004 | [4] -0.033 | [5] -0.003 | [6] -0.003 | [7] 0.021 | [8] 0.069 | [9] -0.032 | [10] 0.035

GDI1 (UniProt P31150)
inactive: [1] -0.073 | [2] -0.043 | [3] 0.01 | [4] -0.056 | [5] -0.067 | [6] 0.045 | [7] -0.011 | [8] 0.037 | [9] -0.032 | [10] -0.006

HNRNPC isoform 2 (UniProt P07910)
inactive: [1] 0.009 | [2] 0.39 | [3] -0.024 | [4] 0.796 | [5] -0.052 | [6] -0.041 | [7] 0.002 | [8] -0.065 | [9] -0.026 | [10] 0.065

HADHB (UniProt P55084)
inactive: [1] 0.248 | [2] 0.094 | [3] 0.038 | [4] -0.263 | [5] -0.026 | [6] 0.217 | [7] 0.17 | [8] -0.085 | [9] 0.086 | [10] 0.383

FANCI (UniProt Q9NVI1)
inactive: [1] 0.004 | [2] -0.189 | [3] -0.01 | [4] -0.014 | [5] -0.015 | [6] -0.113 | [7] -0.034 | [8] 0.033 | [9] 0.001 | [10] 0

HIST2H2BF isoform 2 (UniProt Q5QNW6)
inactive: [1] 0.062 | [2] 0.248 | [3] -0.163 | [4] 0.437 | [5] 0.081 | [6] -0.112 | [7] 0.053 | [8] -0.314 | [9] 0.047 | [10] -0.137

GMEB1 (UniProt Q9Y692)
inactive: [1] 0.049 | [2] 0.205 | [3] 0.042 | [4] 0.027 | [5] -0.041 | [6] -0.042 | [7] -0.049 | [8] 0.008 | [9] 0.031 | [10] -0.087

IFT74 (UniProt Q96LB3)
UniProt Q96LB3, sequence (Q96LB3 whole entry, looked up): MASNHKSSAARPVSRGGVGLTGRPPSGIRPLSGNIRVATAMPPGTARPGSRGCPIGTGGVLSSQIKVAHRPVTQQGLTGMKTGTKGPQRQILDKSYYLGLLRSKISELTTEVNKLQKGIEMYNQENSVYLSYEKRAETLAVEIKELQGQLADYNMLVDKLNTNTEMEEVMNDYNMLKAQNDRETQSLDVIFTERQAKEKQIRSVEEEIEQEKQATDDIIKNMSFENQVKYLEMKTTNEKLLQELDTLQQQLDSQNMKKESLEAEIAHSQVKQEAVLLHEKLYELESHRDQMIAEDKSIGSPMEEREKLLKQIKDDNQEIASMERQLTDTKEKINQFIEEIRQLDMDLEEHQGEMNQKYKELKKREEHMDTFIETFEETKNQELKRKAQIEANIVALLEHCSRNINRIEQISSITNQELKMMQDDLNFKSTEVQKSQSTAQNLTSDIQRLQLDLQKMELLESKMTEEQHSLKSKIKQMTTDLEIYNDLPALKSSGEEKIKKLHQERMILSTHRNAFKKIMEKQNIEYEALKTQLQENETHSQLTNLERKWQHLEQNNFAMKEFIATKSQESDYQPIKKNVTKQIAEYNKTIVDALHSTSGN
inactive: [1] 0.083 | [2] -0.014 | [3] 0.019 | [4] -0.058 | [5] -0.102 | [6] 0.339 | [7] 0.035 | [8] 0.024 | [9] -0.025 | [10] 0.052

IDH3A (UniProt P50213)
UniProt P50213, sequence (P50213 whole entry, looked up): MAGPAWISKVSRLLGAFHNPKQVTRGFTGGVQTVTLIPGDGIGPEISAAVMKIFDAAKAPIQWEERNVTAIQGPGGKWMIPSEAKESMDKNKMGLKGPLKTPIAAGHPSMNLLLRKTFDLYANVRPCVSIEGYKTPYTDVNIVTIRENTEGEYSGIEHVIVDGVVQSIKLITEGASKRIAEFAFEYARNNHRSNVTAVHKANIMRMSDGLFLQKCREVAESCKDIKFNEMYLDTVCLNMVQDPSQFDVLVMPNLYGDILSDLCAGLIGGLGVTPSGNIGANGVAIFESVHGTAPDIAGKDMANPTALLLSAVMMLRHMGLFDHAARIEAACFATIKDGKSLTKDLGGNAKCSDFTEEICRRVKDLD
inactive: [1] 0 | [2] -0.067 | [3] 0.007 | [4] -0.074 | [5] -0.063 | [6] -0.009 | [7] 0.039 | [8] 0.022 | [9] 0.017 | [10] -0.021

IFRD2 isoform 2 (UniProt Q12894)
UniProt Q12894, sequence (Q12894 whole entry, looked up): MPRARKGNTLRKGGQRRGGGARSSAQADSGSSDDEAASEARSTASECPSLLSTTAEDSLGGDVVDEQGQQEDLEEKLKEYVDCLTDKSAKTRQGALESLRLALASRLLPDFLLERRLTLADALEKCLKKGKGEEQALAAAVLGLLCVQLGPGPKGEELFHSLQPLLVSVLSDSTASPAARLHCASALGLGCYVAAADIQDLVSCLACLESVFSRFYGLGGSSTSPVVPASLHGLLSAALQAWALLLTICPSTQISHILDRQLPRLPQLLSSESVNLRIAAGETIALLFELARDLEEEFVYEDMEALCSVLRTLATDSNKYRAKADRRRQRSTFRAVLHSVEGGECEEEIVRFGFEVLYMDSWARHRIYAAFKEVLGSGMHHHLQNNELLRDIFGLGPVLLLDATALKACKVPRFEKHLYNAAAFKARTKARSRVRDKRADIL
inactive: [1] -0.073 | [2] 0.008 | [3] 0.24 | [4] 0 | [5] -0.278 | [6] -0.219 | [7] 0.128 | [9] 0.037 | [10] 0.336
active: [8] 0.508

IFRD1 (UniProt O00458)
UniProt O00458, sequence (O00458 whole entry, looked up): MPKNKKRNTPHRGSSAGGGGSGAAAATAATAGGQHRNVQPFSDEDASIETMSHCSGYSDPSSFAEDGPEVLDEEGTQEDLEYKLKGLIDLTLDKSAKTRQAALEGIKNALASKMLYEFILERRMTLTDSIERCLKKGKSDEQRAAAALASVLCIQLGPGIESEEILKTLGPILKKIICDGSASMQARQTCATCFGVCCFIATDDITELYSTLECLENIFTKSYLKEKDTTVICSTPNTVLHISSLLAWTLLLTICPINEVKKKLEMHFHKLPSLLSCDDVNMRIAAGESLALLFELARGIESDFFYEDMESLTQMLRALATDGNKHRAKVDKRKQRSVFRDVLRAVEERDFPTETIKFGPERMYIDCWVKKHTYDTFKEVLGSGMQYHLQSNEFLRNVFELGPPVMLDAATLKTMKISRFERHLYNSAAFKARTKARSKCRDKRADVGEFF
inactive: [1] -0.07 | [2] -0.017 | [3] 0.071 | [4] -0.042 | [5] -0.008 | [6] -0.25 | [7] 0.199 | [8] 0.253 | [9] 0.069 | [10] 0.214

HK2 (UniProt P52789)
UniProt P52789, sequence (P52789 whole entry, looked up): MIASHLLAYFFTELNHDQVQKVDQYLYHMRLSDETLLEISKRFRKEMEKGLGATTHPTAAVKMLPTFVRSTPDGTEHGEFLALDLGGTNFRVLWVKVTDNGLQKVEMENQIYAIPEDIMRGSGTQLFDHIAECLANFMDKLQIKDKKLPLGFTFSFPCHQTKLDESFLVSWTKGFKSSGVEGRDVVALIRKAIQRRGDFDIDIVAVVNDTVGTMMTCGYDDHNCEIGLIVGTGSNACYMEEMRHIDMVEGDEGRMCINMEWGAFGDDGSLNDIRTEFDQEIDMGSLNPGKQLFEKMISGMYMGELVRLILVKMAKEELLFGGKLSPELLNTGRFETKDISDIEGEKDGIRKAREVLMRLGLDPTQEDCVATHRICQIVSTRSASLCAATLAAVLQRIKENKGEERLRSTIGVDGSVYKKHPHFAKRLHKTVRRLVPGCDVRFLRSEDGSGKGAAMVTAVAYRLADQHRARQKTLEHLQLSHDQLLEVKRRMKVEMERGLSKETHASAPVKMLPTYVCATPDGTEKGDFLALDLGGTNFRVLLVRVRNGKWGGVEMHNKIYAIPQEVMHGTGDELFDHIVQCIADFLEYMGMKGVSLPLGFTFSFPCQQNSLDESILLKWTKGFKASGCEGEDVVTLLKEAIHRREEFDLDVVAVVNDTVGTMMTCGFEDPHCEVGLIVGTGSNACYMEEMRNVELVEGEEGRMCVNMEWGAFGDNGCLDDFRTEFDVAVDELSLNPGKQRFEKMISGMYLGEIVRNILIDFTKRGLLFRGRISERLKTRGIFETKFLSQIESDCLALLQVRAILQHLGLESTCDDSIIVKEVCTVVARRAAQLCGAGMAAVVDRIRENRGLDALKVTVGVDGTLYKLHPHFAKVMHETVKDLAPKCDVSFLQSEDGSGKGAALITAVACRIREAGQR
inactive: [1] 0.035 | [2] 0.031 | [3] 0.03 | [4] -0.064 | [5] -0.124 | [6] 0.097 | [7] -0.07 | [8] 0.005 | [9] -0.206
active: [10] -0.353

GALK1 isoform 2 (UniProt P51570)
UniProt P51570, sequence (P51570 whole entry, looked up): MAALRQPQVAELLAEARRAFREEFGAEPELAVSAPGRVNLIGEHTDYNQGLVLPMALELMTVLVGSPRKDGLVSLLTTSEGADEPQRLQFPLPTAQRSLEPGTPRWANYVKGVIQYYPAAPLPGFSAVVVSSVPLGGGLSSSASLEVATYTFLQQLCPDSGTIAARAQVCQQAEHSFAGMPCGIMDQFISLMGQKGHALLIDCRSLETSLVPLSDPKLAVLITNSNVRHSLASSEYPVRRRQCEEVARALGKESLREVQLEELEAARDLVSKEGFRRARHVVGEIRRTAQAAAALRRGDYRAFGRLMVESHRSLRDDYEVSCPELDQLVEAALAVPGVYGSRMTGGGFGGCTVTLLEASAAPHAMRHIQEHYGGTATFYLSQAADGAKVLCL
inactive: [1] -0.023 | [2] -0.201 | [3] 0.012 | [4] -0.106 | [5] -0.125 | [6] -0.049 | [7] -0.005 | [8] 0.036 | [9] 0.147 | [10] -0.05

GTF3C4 (UniProt Q9UKN8)
inactive: [1] -0.038 | [2] 0.034 | [3] 0.019 | [4] -0.003 | [5] -0.032 | [6] 0.007 | [7] 0.058 | [8] -0.011 | [9] 0.029 | [10] 0.028

FNTA (UniProt P49354)
inactive: [1] 0.162 | [2] 0.069 | [3] 0.019 | [4] -0.062 | [5] -0.074 | [6] -0.01 | [7] 0.056 | [8] 0.044 | [9] 0.04 | [10] -0.005

HMGCR isoform 3 (UniProt P04035)
inactive: [1] -0.097 | [2] -0.027 | [3] 0 | [4] 0.188 | [5] -0.146 | [6] 0.166 | [7] 0.01 | [8] -0.045 | [9] -0.066 | [10] -0.13

GCDH (UniProt Q92947)
UniProt Q92947, sequence (Q92947 whole entry, looked up): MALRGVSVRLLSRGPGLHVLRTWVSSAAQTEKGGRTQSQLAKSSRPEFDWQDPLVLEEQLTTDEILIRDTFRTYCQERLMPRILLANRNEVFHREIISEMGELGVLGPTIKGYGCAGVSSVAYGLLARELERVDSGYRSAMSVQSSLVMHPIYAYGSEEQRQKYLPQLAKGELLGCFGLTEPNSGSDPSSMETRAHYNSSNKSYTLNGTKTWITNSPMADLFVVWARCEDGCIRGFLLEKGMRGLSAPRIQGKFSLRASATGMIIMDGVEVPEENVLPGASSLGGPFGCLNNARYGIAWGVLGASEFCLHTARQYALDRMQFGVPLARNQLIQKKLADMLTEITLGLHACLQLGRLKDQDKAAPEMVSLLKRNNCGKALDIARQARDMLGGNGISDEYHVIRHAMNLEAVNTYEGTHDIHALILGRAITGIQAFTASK
inactive: [1] 0.02 | [2] -0.081 | [3] 0.027 | [4] -0.066 | [5] -0.066 | [6] -0.011 | [7] 0.042 | [8] 0.016 | [9] -0.004 | [10] -0.02

GMEB2 (UniProt Q9UKD1)
inactive: [1] -0.027 | [2] 0.04 | [3] 0.03 | [4] 0.073 | [5] -0.009 | [6] 0.053 | [7] 0.038 | [8] 0.027 | [9] -0.022 | [10] 0.101

HLTF (UniProt Q14527)
inactive: [1] -0.027 | [2] -0.004 | [3] -0.042 | [4] -0.049 | [5] 0.008 | [6] 0.081 | [8] -0.126 | [9] 0.013 | [10] 0.007
active: [7] 0.334

HRAS (UniProt P01112)
inactive: [1] 0.008 | [2] -0.023 | [3] -0.049 | [4] 0.075 | [5] -0.157 | [6] -0.044 | [7] 0.021 | [8] -0.015 | [9] 0.076 | [10] 0.012

HNRNPUL2 (UniProt Q1KMD3)
inactive: [1] -0.012 | [2] 0.156 | [3] -0.015 | [4] 0.083 | [5] -0.026 | [6] 0.105 | [7] -0.02 | [8] 0.005 | [9] -0.018 | [10] 0.035

GDPD1 (UniProt Q8N9F7)
inactive: [2] 0.056 | [3] 0.13 | [4] 0.156 | [5] -0.068 | [6] 0.208 | [7] 0.067 | [8] 0.021 | [9] 0.04 | [10] 0.085
active: [1] 0.353

GCLM (UniProt P48507)
inactive: [1] 0.066 | [2] -0.004 | [3] 0.071 | [4] -0.124 | [5] -0.003 | [6] 0.026 | [7] 0.06 | [8] -0.057 | [9] 0.011 | [10] 0.046

GPAT4 (UniProt Q86UL3)
UniProt Q86UL3, sequence (Q86UL3 whole entry, looked up): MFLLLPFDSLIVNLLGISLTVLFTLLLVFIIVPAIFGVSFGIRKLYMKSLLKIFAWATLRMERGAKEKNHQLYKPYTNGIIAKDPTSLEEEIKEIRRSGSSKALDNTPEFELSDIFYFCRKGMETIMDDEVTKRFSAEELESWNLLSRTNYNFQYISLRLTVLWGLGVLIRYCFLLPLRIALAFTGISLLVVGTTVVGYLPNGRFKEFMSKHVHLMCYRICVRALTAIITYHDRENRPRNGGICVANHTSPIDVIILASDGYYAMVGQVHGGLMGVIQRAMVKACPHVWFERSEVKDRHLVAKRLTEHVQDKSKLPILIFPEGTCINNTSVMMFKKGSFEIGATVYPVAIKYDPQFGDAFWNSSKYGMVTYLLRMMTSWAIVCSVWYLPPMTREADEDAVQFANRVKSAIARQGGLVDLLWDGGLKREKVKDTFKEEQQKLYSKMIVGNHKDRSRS
inactive: [1] -0.034 | [2] -0.024 | [3] 0.055 | [4] -0.093 | [5] 0.01 | [6] 0.188 | [7] 0.006 | [8] -0.046 | [9] -0.031 | [10] 0.036

HSPA8 (UniProt E9PN89)
inactive: [1] -0.312 | [2] 0.126 | [3] -0.036 | [4] 0.113 | [5] 0.042 | [6] 0.191 | [7] 0.035 | [8] 0.126 | [9] -0.426 | [10] 0.134

From the supplement of paper PMC10849652
